Assay [1] is described as follows: ATG_TGFb_CIS: Attagene CIS-FACTORIAL HepG2 Assay for human Transforming Growth Factor (TGF) (AID 2282967). The note with it: HepG2 Attagene CIS TGFb reporter, mRNA transcription; actives raise or lower the signal. Summed up: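 Multiplexed cis-reporter HepG2 system, 24 h treatment; mRNA induction read by fluorescence after RT-PCR and CE; DMSO negative control, bidirectional curve fitting.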

Assay [2] deals with X-box-binding protein 1 (Homo sapiens) (UniProt P17861). The experiment in a line: ATG_Xbp1_CIS: Attagene CIS-FACTORIAL HepG2 Assay for human X-box Binding Protein 1 (XBP1) (AID 2282972). The conditions noted are these: HepG2 XBP1 cis-element reporter, Attagene multiplex; actives raise or lower the signal. Summed up: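 HepG2 cells transiently transfected with cis-regulated multiple reporter transcription units; endogenous transcription factor activity measured 24 hours after chemical dosing. Reporter mRNA quantified by RT-PCR, 6-FAM primer extension, HpaI digestion and capillary electrophoresis; bidirectional fitting versus DMSO.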

A short description of assay [3]: ATG_GAL4_TRANS: Attagene TRANS-FACTORIAL HepG2 Assay for GAL4 (Internal Marker) (AID 2282976; active = hit-call score of the fitted dose curve at least 0.9, where 1 is the maximum). The note with it: HepG2 Attagene TRANS GAL4 internal marker reporter. Summed up: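 First, HepG2 cells were transfected with reporter units under GAL4-UAS control. Next, they were treated with chemical for 24 h. Finally, RNA was reverse-transcribed, PCR-amplified, FAM-labelled and resolved by capillary electrophoresis, with induction scored against DMSO.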

The nature of assay [4]: ATG_VDRE_CIS: Attagene CIS-FACTORIAL HepG2 Assay for human Vitamin D Receptor Element (VDRE) (AID 2282968). The conditions noted are these: HepG2 VDRE cis-reporter transcription, actives raise or lower the signal. The method, boiled down: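 Reporter mRNA induction, quantified by capillary electrophoresis of fluorescently labelled RT-PCR products, was read 24 h after dosing HepG2 cells carrying transiently transfected cis-regulated reporter units; gain or loss relative to DMSO.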

In assay [5] the target is Estrogen-related receptor gamma (Homo sapiens) (UniProt P62508). The experiment in a line: ATG_ERRg_TRANS: Attagene TRANS-FACTORIAL HepG2 Assay for human Estrogen-Related Receptor gamma (ERRg) (AID 2282977; active = hit-call score of the fitted dose curve at least 0.9, where 1 is the maximum;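 also: hits increase reporter signal over DMSO so potencies reflect activators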). The conditions noted are these: HepG2 Attagene TRANS reporter, ERRg transactivation. Summed up: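 Transfect HepG2 with multiple GAL4-UAS reporter transcription units; dose chemicals 24 h; isolate RNA, reverse-transcribe with oligo(dT), PCR-amplify, label with 6-FAM, digest with HpaI; size fragments by capillary electrophoresis. DMSO serves as negative control.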

Assay [6] can be described thus: ATG_M_19_TRANS: Attagene TRANS-FACTORIAL HepG2 Assay for M19 Transcription Factor (Internal Marker) (AID 2282974; active = hit-call score of the fitted dose curve at least 0.9, where 1 is the maximum). The note with it: HepG2 Attagene TRANS-FACTORIAL M19 internal marker reporter. The method, boiled down:
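24 h chemical exposure of transiently transfected HepG2 (MRTU library). RNA → oligo(dT) RT → PCR → 6-FAM labelling → HpaI cut → CE fluorescence. Positive-direction fit vs DMSO baseline; background internal-marker readout.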

Assay [7] has as its target Nuclear receptor subfamily 1 group I member 3 (Homo sapiens) (UniProt Q14994). The experiment in a line: ATG_CAR_TRANS: Attagene TRANS-FACTORIAL HepG2 Assay for human Constitutive Androstane Receptor (CAR) (AID 2282969; active = hit-call score of the fitted dose curve at least 0.9, where 1 is the maximum;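 also: activators raise reporter mRNA above DMSO so AC50 marks induction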). The conditions noted are these: HepG2 Attagene TRANS-FACTORIAL CAR reporter. Summed up:
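Readout is reporter mRNA induction, quantified by fluorescent primer extension and capillary electrophoresis after RT-PCR. Cells were HepG2 transiently carrying chimeric NR-Gal4 constructs with GAL4-UAS reporters, treated for 24 h; activity scored upward from DMSO.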

For assay [8], the target named is Estrogen receptor (Homo sapiens) (UniProt P03372). The experiment in a line: ATG_ERa_TRANS: Attagene TRANS-FACTORIAL HepG2 Assay for human Estrogen Receptor alpha (ERa) (AID 2282970; active = hit-call score of the fitted dose curve at least 0.9, where 1 is the maximum). The note with it: HepG2 Attagene TRANS ERa GAL4 reporter, mRNA. Summed up:
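Human liver HepG2, transient transfection of multiple GAL4-UAS reporter units; TRANS format (exogenous NR-Gal4 chimera). 24 h dosing. Readout: reporter mRNA, RT-PCR, 6-FAM primer extension, HpaI digest, capillary electrophoresis. Positive direction vs DMSO.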

In assay [9] the target is Steroid hormone receptor ERR1 (Homo sapiens) (UniProt P11474). The experiment in a line: ATG_ERRa_TRANS: Attagene TRANS-FACTORIAL HepG2 Assay for human Estrogen-Related Receptor alpha (ERRa) (AID 2282971; active = hit-call score of the fitted dose curve at least 0.9, where 1 is the maximum). The conditions noted are these: HepG2 Attagene TRANS reporter, ERRa transactivation. The method, boiled down: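 Reporter transcript induction was quantified by RT-PCR and capillary electrophoresis of FAM-labelled, HpaI-cut products after 24 h treatment of HepG2 cells carrying transiently transfected GAL4-UAS reporter units and an exogenous ERRa-Gal4 fusion; activity scored as increase over DMSO.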

Assay [10] has as its target Glucocorticoid receptor (Homo sapiens) (UniProt P04150). The experiment in a line: ATG_GR_TRANS: Attagene TRANS-FACTORIAL HepG2 Assay for human Glucocorticoid Receptor (GR) (AID 2282978; active = hit-call score of the fitted dose curve at least 0.9, where 1 is the maximum;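 also: activators score as hits since higher reporter transcript over DMSO is fitted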). The note with it: HepG2 Attagene TRANS GR reporter, mRNA transcription. Summed up: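 Transient MRTU transfection of HepG2 (GAL4-UAS reporters, exogenous NR-GAL4 chimeras), 24 h dosing. Readout: reporter transcript via RT-PCR + capillary electrophoresis fluorescence. Positive direction vs DMSO baseline.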

Records with an inconclusive call do not appear. A structure can be active in one record and inactive in another. The source made the active and inactive calls. The calls were made as follows, unless noted: active = hit-call score of the fitted dose curve at least 0.9, where 1 is the maximum; inactive = score below 0.9.

Sequence of Nuclear receptor subfamily 1 group I member 3 (Homo sapiens) (Q14994 whole entry, looked up, the tested form may be a part): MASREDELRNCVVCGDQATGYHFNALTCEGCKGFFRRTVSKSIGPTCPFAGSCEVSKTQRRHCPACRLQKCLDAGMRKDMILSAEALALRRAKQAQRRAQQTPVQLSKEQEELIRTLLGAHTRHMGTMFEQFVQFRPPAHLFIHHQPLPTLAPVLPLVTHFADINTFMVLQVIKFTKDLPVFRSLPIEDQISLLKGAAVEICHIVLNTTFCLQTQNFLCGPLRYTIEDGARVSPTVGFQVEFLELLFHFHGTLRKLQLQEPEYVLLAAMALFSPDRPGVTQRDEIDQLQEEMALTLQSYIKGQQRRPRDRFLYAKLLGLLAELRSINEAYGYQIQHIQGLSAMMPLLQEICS
Sequence of Estrogen receptor (Homo sapiens) (P03372 whole entry, looked up, the tested form may be a part): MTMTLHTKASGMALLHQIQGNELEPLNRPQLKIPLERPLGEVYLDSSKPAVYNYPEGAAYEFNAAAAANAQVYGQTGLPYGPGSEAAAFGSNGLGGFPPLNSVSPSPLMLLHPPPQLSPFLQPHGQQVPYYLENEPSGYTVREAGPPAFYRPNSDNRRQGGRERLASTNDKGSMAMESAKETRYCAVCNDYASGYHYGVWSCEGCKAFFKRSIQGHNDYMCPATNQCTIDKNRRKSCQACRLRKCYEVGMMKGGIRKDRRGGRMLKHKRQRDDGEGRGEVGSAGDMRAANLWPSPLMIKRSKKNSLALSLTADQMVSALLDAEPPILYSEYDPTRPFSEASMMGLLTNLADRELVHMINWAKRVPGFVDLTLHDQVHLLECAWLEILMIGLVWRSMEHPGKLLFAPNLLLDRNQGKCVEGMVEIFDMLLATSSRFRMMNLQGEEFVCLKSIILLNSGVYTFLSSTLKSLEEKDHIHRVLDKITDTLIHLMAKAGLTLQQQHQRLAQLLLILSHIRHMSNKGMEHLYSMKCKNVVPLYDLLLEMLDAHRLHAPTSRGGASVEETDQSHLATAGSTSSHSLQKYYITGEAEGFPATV
Sequence of Estrogen-related receptor gamma (Homo sapiens) (P62508 whole entry, looked up, the tested form may be a part): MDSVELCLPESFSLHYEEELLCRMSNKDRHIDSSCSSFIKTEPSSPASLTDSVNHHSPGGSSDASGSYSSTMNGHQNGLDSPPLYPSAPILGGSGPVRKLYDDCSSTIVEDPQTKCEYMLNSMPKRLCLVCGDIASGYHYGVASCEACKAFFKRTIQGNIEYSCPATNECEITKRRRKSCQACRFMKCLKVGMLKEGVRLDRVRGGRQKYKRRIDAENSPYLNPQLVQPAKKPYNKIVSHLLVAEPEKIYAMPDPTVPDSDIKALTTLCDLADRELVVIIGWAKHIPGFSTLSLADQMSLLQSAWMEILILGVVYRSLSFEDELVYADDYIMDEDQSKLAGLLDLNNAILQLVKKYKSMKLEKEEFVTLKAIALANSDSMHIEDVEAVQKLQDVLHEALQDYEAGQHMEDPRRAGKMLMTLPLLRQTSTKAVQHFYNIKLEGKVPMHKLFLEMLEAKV
Sequence of X-box-binding protein 1 (Homo sapiens) (P17861 whole entry, looked up): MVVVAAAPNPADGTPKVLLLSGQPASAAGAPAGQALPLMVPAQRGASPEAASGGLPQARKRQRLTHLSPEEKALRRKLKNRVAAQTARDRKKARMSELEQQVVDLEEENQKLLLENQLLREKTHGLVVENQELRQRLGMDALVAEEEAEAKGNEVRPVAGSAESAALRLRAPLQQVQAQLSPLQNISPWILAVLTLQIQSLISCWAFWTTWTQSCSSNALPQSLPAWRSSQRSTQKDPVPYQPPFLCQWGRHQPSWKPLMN
Sequence of Steroid hormone receptor ERR1 (Homo sapiens) (P11474 whole entry, looked up, the tested form may be a part): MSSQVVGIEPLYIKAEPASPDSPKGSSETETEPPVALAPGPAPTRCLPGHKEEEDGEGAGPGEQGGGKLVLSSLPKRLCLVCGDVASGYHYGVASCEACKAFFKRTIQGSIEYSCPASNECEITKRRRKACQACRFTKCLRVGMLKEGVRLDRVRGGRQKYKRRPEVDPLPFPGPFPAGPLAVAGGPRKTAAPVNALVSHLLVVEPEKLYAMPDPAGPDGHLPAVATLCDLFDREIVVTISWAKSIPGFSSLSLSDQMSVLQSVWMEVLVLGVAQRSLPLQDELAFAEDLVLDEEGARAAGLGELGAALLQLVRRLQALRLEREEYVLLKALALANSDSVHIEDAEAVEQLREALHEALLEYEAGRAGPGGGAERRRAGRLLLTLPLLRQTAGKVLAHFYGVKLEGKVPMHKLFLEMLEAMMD
Sequence of Glucocorticoid receptor (Homo sapiens) (P04150 whole entry, looked up, the tested form may be a part): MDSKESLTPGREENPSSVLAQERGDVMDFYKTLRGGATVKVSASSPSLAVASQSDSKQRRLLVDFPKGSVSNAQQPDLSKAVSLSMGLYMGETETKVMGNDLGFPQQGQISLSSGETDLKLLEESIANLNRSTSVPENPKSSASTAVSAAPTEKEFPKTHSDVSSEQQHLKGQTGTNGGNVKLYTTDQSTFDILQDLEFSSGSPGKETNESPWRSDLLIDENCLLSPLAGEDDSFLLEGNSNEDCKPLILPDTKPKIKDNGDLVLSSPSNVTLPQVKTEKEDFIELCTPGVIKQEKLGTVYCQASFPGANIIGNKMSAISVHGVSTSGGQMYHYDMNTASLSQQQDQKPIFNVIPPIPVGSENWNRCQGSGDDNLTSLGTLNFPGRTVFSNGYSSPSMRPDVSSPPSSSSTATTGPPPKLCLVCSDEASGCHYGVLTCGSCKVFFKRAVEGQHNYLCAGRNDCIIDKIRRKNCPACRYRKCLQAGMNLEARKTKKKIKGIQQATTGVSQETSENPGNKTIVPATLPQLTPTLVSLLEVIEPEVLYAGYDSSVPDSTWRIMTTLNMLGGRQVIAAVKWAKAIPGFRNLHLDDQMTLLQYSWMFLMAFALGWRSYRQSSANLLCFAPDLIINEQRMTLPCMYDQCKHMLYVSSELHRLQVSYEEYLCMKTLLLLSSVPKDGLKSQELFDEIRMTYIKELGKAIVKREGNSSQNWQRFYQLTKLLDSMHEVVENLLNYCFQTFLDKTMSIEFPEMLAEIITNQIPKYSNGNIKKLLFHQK

For `O=C1c2c(O)cccc2Cc2cccc(O)c21`, the compound was called inactive in assay [1], in assay [2] and in assay [3].

For `NC=O`, the result in assay [1], in assay [4], in [2] and in assay [5] was inactive.

As for `CC(=O)O`, the result in assay [1], in assay [2] and in assay [6] was inactive.

With `CCCCOC(=O)CCCCC(=O)OCCCC`, the compound was called inactive in assay [1], in assay [4], in [2], in [6] and in assay [5].

On to `C#CC(O)C(CC)CCCC` (stereo unspecified), for which the outcome in assay [1], in [7], in assay [2] and in assay [6] was inactive.

On to `CC(N)=O`, for which the compound was classed as inactive in [1], in assay [2] and in [3].

Turning to `O=C1O[C@H]([C@H](O)CO)C(O)=C1O`, the call in assay [1], in assay [2], in assay [6] and in [3] was inactive.

For `NC1CCCCC1`, the outcome in assay [1], in assay [4], in [2] and in [3] was inactive.

Consider `NC(=Nc1ccccc1)Nc1ccccc1`, for which the call in [1], in [8] and in assay [6] was inactive. In addition, the AC50 (as a rule, the midpoint of the concentration-response curve, whichever way the signal moves) in assay [2] is 57.2 µM (active).

Regarding `Cc1ccc(-c2cc(C(F)(F)F)nn2-c2ccc(S(N)(=O)=O)cc2)cc1`, the compound was called inactive in assay [1], in assay [8], in assay [2] and in [5].

As for `C/C=C/c1ccc(OC)cc1`, the outcome in assay [1], in assay [2] and in assay [6] was inactive.

As to `O=C(O)c1cccnc1`, the call in assay [1], in assay [7], in [2], in [6] and in [3] was inactive. For the same compound, the half-maximal activity concentration (AC50) in assay [2] was 25.2 µM (active).

In the case of `CC(C)c1cccc(C(C)C)c1NC(=O)NS(=O)(=O)c1cc(C(C)(C)O)co1`, the result in assay [1], in assay [2] and in [3] was inactive. Further, the AC50 in assay [4] is 29.7 µM (active).

`CCCCC(CC)COC(=O)CCCCCCCC(=O)OCC(CC)CCCC` (stereo unspecified): the result in assay [1], in assay [7], in assay [9], in assay [2] and in [10] was inactive.

Take `COc1ccc(C(=O)Nc2nc3ccccc3c(NCc3ccccc3)c2C#N)cc1`: the compound was classed as inactive in assay [1], in assay [8], in [9], in [2], in assay [6] and in assay [5].

For `Cc1cc(Cc2ccc(N)c(C)c2)ccc1N`, the call in assay [1], in assay [7], in [2], in assay [6] and in assay [3] was inactive.

Regarding `CCOCCOCCO`, the compound was called inactive in assay [1], in [9], in assay [2], in assay [6], in [3] and in assay [5].

As to `CCc1cc(C2=C(C(=O)O)N(c3ccccc3C(F)(F)F)S(=O)(=O)c3ccccc32)cc2c1OCO2`, the result in assay [1], in assay [2] and in assay [3] was inactive. Also, in assay [4], the AC50 is 11.8 µM (active).

In the case of `CN(C)CCCN(C)CCCN(C)C`, the result in assay [1], in assay [8], in assay [2] and in [6] was inactive.

Source of the values: PubChem BioAssay (EPA / NIEHS).
